Hit rate of the full screen: of about 200,000 compounds, about 18,000 (9%) were called active. The sample holds actives, similar compounds and a random draw of the others, so the mix is not that of the screen. A number with no mark means an inactive call. Cut-off read from the data, not from the text of the source: active = inhibition above about 50%; inactive = the rest.
assay: Leishmania major promastigote growth inhibition, primary screen (AID 1063); conditions: Leishmania major promastigotes, resazurin fluorescence viability; at 10 µM; stronger effect = higher value;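 note: promastigotes grown with compound for 44 hours at 28 °C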

Structure (SMILES) | inhibition
Cc1cccn2c(=O)c3cc(C(=O)N4COCC4(C)C)n(C)c3nc12 | 89.9% (active)
CCCCNc1nc2c(c(=O)n(C)c(=O)n2C)n1Cc1cccc(OC)c1 | 4.44%
Cc1ccc(-n2c(C)cc(C(=O)CN3C(=O)C(=O)N(C4CCCC4)C3=O)c2C)cc1 | -5.85%
Cc1c(Br)ccc(NC(=O)COc2ccccc2C(N)=O)c1C | 2.06%
Cn1c(SCC(=O)NC2CCCCC2)nnc1-c1ccc(N)cc1 | -1.08%
COCCOC(=O)C1=C(C)N=c2s/c(=C\c3cccs3)c(=O)n2C1c1cccs1 (stereo not given) | 7.92%
Cc1nn(CC(=O)Nc2nc3ccccc3s2)c(C)c1[N+](=O)[O-] | 50.5% (active)
Cc1nc([N+](=O)[O-])c(NCCCO)n1Cc1ccccc1 | 10.7%
Cc1cc(NC(=O)CSc2nc3ccccc3n2CC(C)C)no1 | 10.5%
CCC1CCCCN1S(=O)(=O)Cc1ccccc1Cl (stereo not given) | 3.99%
NC(=O)c1ccc(NC(=O)COC(=O)c2c3c(nc4ccccc24)/C(=C\c2ccc4c(c2)OCO4)CCC3)cc1 | 18.2%
CN(C)S(=O)(=O)c1cccc(NC(=S)N/N=C/C(=O)c2ccccc2)c1 | 2.84%
CCN(C(=O)COC(=O)/C=C/c1nc2ccccc2s1)C1CCS(=O)(=O)C1 (stereo not given) | -2.12%
O=C(NCc1ccco1)c1cccn2c(=O)c3c4c(sc3nc12)CCCC4 | -1.47%
CCN(CC(=O)NCc1cccs1)C(=O)c1ccccc1F | 35%
CN1C(=O)/C(=N/OC(=O)c2ccccc2Br)c2ccccc21 | -16.5%
CNC(=O)c1ccsc1NC(=O)c1ccc(S(=O)(=O)N2CCOCC2)cc1 | 12.3%
CC(C)Cn1c(N)c(C(=O)COC(=O)CN2C(=O)C3CC=CCC3C2=O)c(=O)n(C)c1=O (stereo not given) | 0.69%
COc1cccc(C2c3[nH]c4ccccc4c3CCN2Cc2cccc(C)n2)c1 (stereo not given) | 82.2% (active)
Cc1cc([N+](=O)[O-])nn1CC(=O)Nc1ccc(Cc2ccncc2)cc1 | -0.44%
c1ccc(C2=Nc3cccc4cccc(c34)N2)cc1 | 19.1%
CCOc1ccc2nc(NCCNC(=O)C(C)(C)C)c(C)cc2c1 | 5.84%
COc1ccc(-c2csc(NC(=O)COC(=O)Cc3ccc(Cl)cc3Cl)n2)cc1 | 1.41%
CC(C)C(C)(C#N)NC(=O)CSc1nncn1-c1ccccc1 (stereo not given) | -0.78%

Structure (SMILES) | inhibition
O=C(Cc1cc(=O)[nH][nH]1)N/N=C/c1ccccc1[N+](=O)[O-] | -6.04%
Cn1cc(CCC(=O)N2CCCC(C(=O)c3ccc(C(C)(C)C)cc3)C2)cn1 (stereo not given) | -0.59%
Cc1ccc(N(Cc2cc3ccccc3[nH]c2=O)C(=O)c2cccs2)cc1 | 75.4% (active)
COc1ccc(/C(=N\O)c2nccc3cc(OC)c(OC)cc23)cc1OC | 3.01%
CCOc1ccc(CN(Cc2ccco2)C(c2cccs2)c2nnnn2C(C)(C)C)cc1 (stereo not given) | 73% (active)
O=C(Cc1cccc2ccccc12)Nc1ccc2oc(-c3ccccc3)nc2c1 | 40.6%
O=C(CC1CCCCC1)NCc1ccco1 | -0.08%
COc1ccccc1-c1cc(C(=O)NCCCn2ccnc2)no1 | 6.26%
Cc1ccsc1/C=N/n1c(=S)[nH]nc(C)c1=O | 99% (active)
O=C(CCNS(=O)(=O)c1ccc(Br)s1)NCc1ccccc1Cl | 15.3%
O=C(NNC(=S)NCc1ccco1)C(c1ccccc1)c1ccccc1 | 45.2%
O=C(NCCCN1CCOCC1)c1cc2c(s1)CCC2 | 79% (active)
O=C(O)c1ccc2c3c(cccc13)C(=O)N(OS(=O)(=O)c1ccccc1)C2=O | -8.08%
Cc1cc(C(=O)COC(=O)C2CC2)c(C)n1-c1ccc(F)cc1 | -2.35%
CCc1ccccc1NC(=O)CN(C)C(=O)COc1ccc(C)nc1[N+](=O)[O-] | 57.1% (active)
Cn1c(=O)c2c(nc(N3CCCCCC3)n2CC(=O)c2ccc(Br)cc2)n(C)c1=O | -0.4%
CCC(=O)Nc1cc(C(F)(F)F)ccc1N1CCCC1 | -2.29%
CCCCOc1ccc(C(C)(O)CCN2CCOCC2)cc1 (stereo not given) | 67.4% (active)
CC(=O)N/N=C/c1cc2c(cc1[N+](=O)[O-])OCO2 | -2.52%
COc1ccccc1OCCNC(=O)c1cc([N+](=O)[O-])cc([N+](=O)[O-])c1 | 93.5% (active)
CC(NC(=O)COC(=O)c1ccc(Cl)cc1O)c1ccc(F)cc1 (stereo not given) | -6.63%
Cc1ccc(CC(=O)Nc2cccc(C#N)c2)cc1 | -0.29%
CCOC(=O)/C(N=Nc1cc(C(=O)O)cc(C(=O)O)c1)=C(\O)CCl | 50% (active)
CS(=O)(=O)N(CC(=O)NCc1ccco1)c1ccc2c(c1)OCO2 | 7.89%

Structure (SMILES) | inhibition
CCCCS(=O)c1snnc1C (stereo not given) | -4.06%
COc1ccc2c(c1)C(c1cccs1)=NNC(c1cccnc1)=N2 | 23.7%
Cc1ccc(OCc2n[nH]c(=S)n2-c2ccccc2)cc1 | 0.68%
N/C(=N\OC(=O)Cc1ccc([N+](=O)[O-])cc1)c1ccccn1 | 98.7% (active)
O=C(Nc1ccc(NC(=O)c2ccco2)c(Cl)c1)c1cccc([N+](=O)[O-])c1 | -5.27%
CSCC(NS(=O)(=O)c1ccc(C)cc1)C(=O)O (stereo not given) | -7.96%
COc1ccc(C(=O)Nc2ccc(S(=O)(=O)NC(C)C)cc2)cc1 | -3.72%
CCC(C)N(C)C1CCN(C(=S)Nc2ccc(OC)cc2)CC1 (stereo not given) | 34.2%
CCCCCCCNc1nc(Cl)nc(NCCO)n1 | -8.89%
O=C(/C=C/c1ccc(F)cc1)NC(=S)NNC(=O)c1cccnc1 | 53.4% (active)
Cc1cc(C)cc(N(C(C)C(=O)Nc2c(C)n(C)n(-c3ccccc3)c2=O)S(C)(=O)=O)c1 (stereo not given) | -3.81%
CC(=O)N(CCCN(C)C)c1nc2ccc(C)cc2s1 | -6.81%
CCOC(=O)c1c(-c2cccc(C)c2)csc1NC(=O)c1c(-c2ccccc2)noc1C | 1.98%
Cc1cccc(/C(N)=N/OC(=O)c2ccccc2Cl)c1 | 16.9%
O=C(CN1CCN(c2ccccc2F)CC1)c1ccc2c(c1)OCO2 | 8.93%
COc1ccccc1NC(=O)/C=C/C(N)=O | 59.7% (active)
COc1ccccc1N1CCN(c2ccc([N+](=O)[O-])nc2)CC1 | -10.8%
CCC1CO/C(=C(\C(=C(Cl)Cl)N2CCOCC2)[N+](=O)[O-])N1 (stereo not given) | -6.26%
Cc1cccc(N2CCN(c3ccc(C(N)=O)cc3[N+](=O)[O-])CC2)c1C | 2.25%
Cc1ccc(-c2csc(-c3c[nH]c4ccccc34)n2)cc1 | -3.69%
O=C(CSC1=NCCS1)Nc1nc(-c2ccccc2)cs1 | 67.4% (active)
O=C(Nc1nnc(Cc2ccc(Cl)cc2)s1)c1cccnc1 | -10.8%
O=C(N/N=C/c1ccc(OCC2COCCO2)cc1)c1ccc(Br)cc1 (stereo not given) | 40.5%
Cc1cc(NC(=O)CSCc2ccccc2C)no1 | -8.79%

Structure (SMILES) | inhibition
Cc1[nH]nc(SCC(=O)NCC(C)C)c1[N+](=O)[O-] | -6.19%
CCCCn1c(CCCNC(=O)CC)nc2ccccc21 | 12.4%
COc1cccc(Nc2nnc(SCC(=O)N3CC(C)OC(C)C3)s2)c1 (stereo not given) | 51.2% (active)
O=c1[nH]oc(O)c1-c1ncc(C(F)(F)F)cc1Cl | -7.85%
CC(C)(C)C(=O)CSc1nc2ccccc2o1 | 4.86%
COc1cc(NC(=O)c2ccccc2NS(=O)(=O)c2ccc(Cl)s2)cc(OC)c1 | 74.3% (active)
Cn1nnnc1SCC(=O)Nc1nc2ccccc2s1 | -3.39%
Cn1c2ccccc2c2c(C(=O)N3CCN(c4ccc(F)cc4)CC3)cn(C3CCCC3)c(=O)c21 | 99.4% (active)
S=C(NCc1cccnc1)Nc1ccc(Cl)cc1Cl | 10.6%
CCN(CC(=O)NC(=O)NCc1ccccc1)Cc1nc2ccccc2c(=O)[nH]1 | -3.9%
O=C(CN1CCN(c2ccc(O)cc2)CC1)NC1CCCc2ccccc21 (stereo not given) | 94.5% (active)
CN(C)CCCNC(=O)c1ccc2[nH]c3ccccc3c2c1 | 13%
Cc1occc1C(=O)Nc1nnc(C2CCCCC2)s1 | 7.17%
CC12CCC(C(=O)N(c3cccc(Cl)c3)C1=O)C2(C)C (stereo not given) | -2.92%
COc1ccc(CC(NC(C)=O)C(=O)NC2CCN(C(=O)c3ccc(OC)c(OC)c3)CC2)cc1OC (stereo not given) | -4.66%
CCOc1cc(N2CCOCC2)c(OCC)cc1NC(=O)COc1cccc2cccnc12 | 100% (active)
CN(C)/C=C(/C(=O)c1ccccc1Cl)S(C)(=O)=O | 3.15%
COc1ccc(C2=NN(C(=O)c3cccnc3)C(c3ccccc3)C2)cc1 (stereo not given) | 5.17%
CN1/C(=C\C(=O)c2oc3ccccc3c2N)C(C)(C)c2ccccc21 | 5.73%
CC1=C(C(=O)Nc2cc(C)ccn2)C(c2cnn(C)c2)C2=C(CC(c3ccccc3)CC2=O)N1 (stereo not given) | 1%
CCCN(CC(=O)Nc1ccccc1C)C(=O)c1cc(=O)[nH]c2ccccc12 | 1.78%
O=C(Nc1ccccc1)c1ccc2c(c1)OCO2 | -3.43%
CCOC(=O)c1cc(C#N)c(N2CCCCC2)nc1-c1ccccc1 | 53.9% (active)

Source: PubChem BioAssay AID1063 (University of Pittsburgh Molecular Library Screening Center, 2008)
